# Data published in PubChem BioAssay AID651871 (Sanford-Burnham Center for Chemical Genomics, 2012).
# Test system: H9c2
# Assay: cardiomyocyte survival under oxidative or metabolic stress – cell-based, panel, H9c2 and HL-1, ATP luminescence, set 2, SAR follow-up (AID 651871);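 note: cells exposed to stressor for 2 h before ATP readout; reference of the scale not given here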
# Conditions: H9c2/HL-1 cardiomyocytes, H2O2 oxidative stress, with H2O2, run 2, at 39.5 µM (top of the series)
structure (smiles),measurement,value
COc1ccc2c(c1OC)C(=O)N1c3ccccc3C(=O)N(Cc3cccc(Cl)c3Cl)C21 (stereo unspecified),activity (protection/inhibition),48.1%
